From PubChem BioAssay (NCATS)
Where “and” joins values, the source holds several entries; their conditions need not be identical. Equal entries are not always repeated. Results filed as inconclusive are left out. Calls of active or inactive are those of the source. Calls come from the whole dose curve; as a rule, active = well fitted inhibition curve with a large enough effect; inconclusive = small, poorly fitted or top-dose-only effect; inactive = flat fitted curve, though single readings scatter.

Experiments:
[1] = Drug repurposing screens with cells derived from glioblastoma tumor samples (AID 1345199); conditions: GBM patient neurospheres viability, ATP luminescence, 48 h; note: nearly all actives have a fitted effect of over 40% in size
Outline: (§1)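 Primary testing used CD133+ neurospheres from four GBM patients, seven concentrations, 48 h exposure and ATP-based viability; confirmation added three slower-growing patient lines.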

astro = control astrocytes; test: as above; conditions: viability, ATP luminescence, 48 h; series mostly up to 45.9 µM
Outline: as §1

[2] = at 45.9 µM (top of the series), tumour line B
[3] = at 45.9 µM (top of the series), tumour line D
[4] = at 46 µM (top of the series), tumour line A
[5] = at 46.1 µM (top of the series), tumour line C
% is set by controls: 0 for no effect and ±100 for the full control effect; potency is the fitted concentration of half-maximal effect.

Compound	activity, negative = cell killing [1, 2]	activity, negative = cell killing [1, 3]	activity, negative = cell killing [1, 4]	activity, negative = cell killing [1, 5]	Potency (astro)	activity, negative = cell killing ([1]; at 20 µM (top of the series), tumour line C)	activity, negative = cell killing ([1]; at 21.2 µM (top of the series), tumour line B)	activity, negative = cell killing ([1]; at 21.2 µM (top of the series), tumour line D)	activity, negative = cell killing ([1]; at 21.3 µM (top of the series), tumour line A)	Potency ([1]; tumour line A)
Nc1nc(=O)n([C@@H]2CS[C@H](CO)O2)cc1F	-1.96% (inactive)	-4.58% (inactive)	-12.2% (inactive)	2.71% (inactive)	inactive					
CN1C(=O)OC(C)(C)C1=O					inactive	-9% (inactive)	0.292% (inactive)	-3.8% (inactive)	-18.7% (inactive)	
O=C(O)[C@@H]1C[C@H](CP(=O)(O)O)CCN1	-4.93% (inactive)	-11.9% (inactive)	-21.2% (inactive)	-14% (inactive)	inactive					
O=C(O)CN(CC(=O)O)CC1=CC2C(=CC1=O)Oc1cc(O)c(CN(CC(=O)O)CC(=O)O)cc1C21OC(=O)c2ccccc21 (stereo not given)	-10.9% (inactive)	-10.1% (inactive)	-21.2% (inactive)	-24.7% (inactive)	inactive					
CC(C)CCCC(C)NC(C)C (stereo not given)	-14.7% (inactive)	-20.7% (inactive)	-22.7% (inactive)	-7.93% (inactive)	inactive					
CCCCO	-10.8% (inactive)	1.03% (inactive)	-9.11% (inactive)	6.27% (inactive)	inactive					
O=C1/C(=C\c2cccs2)CCC/C1=C\c1cccs1	-19.7% (inactive)	-28.6% (inactive)		-23.9% (inactive)	inactive					25.1 µM (active)
NC[C@@H]1O[C@H](O[C@H]2[C@@H](O)[C@H](O[C@@H]3[C@@H](O)[C@H](N)C[C@H](N)[C@H]3O[C@H]3O[C@H](CO)[C@@H](O)[C@H](O)[C@H]3N)O[C@@H]2CO)[C@H](N)[C@@H](O)[C@@H]1O	-4.51% (inactive)	-15.7% (inactive)	-10.6% (inactive)	-32.1% (inactive)	inactive					
O.O.O.O.O.O.O.O=S(=O)([O-])[O-].[Co+2]	-22.6% (inactive)	15.1% (inactive)	-23.8% (inactive)	10.4% (inactive)	inactive					
O=[n+]1ccn([O-])c2ccccc21	-6.39% (inactive)	-13.6% (inactive)	-22.5% (inactive)	-17% (inactive)	inactive					
CC[C@H]1OC(=O)C[C@@H](O)[C@H](C)[C@@H](O[C@@H]2O[C@H](C)[C@@H](O[C@H]3C[C@@](C)(O)[C@@H](O)[C@H](C)O3)[C@H](N(C)C)[C@H]2O)[C@@H](CC=O)C[C@@H](C)C(=O)/C=C/C(C)=C/[C@@H]1CO[C@@H]1O[C@H](C)[C@@H](O)[C@@H](OC)[C@H]1OC	-18.4% (inactive) and -8.3% (inactive)	-0.155% (inactive) and -17.6% (inactive)	-15.7% (inactive)	-3.5% (inactive) and -16.4% (inactive)	inactive					
O=C(O)c1ccc(NC2OC[C@@H](O)[C@H](O)[C@H]2O)cc1 (stereo not given in full)	-2.93% (inactive)	0.684% (inactive)	-26.5% (inactive)	-13.1% (inactive)	inactive					
Cc1c(O)c(=O)ccn1C	-9.32% (inactive)	-8.06% (inactive)	-29.8% (inactive)	-25.3% (inactive)	inactive					
C=CC[C@@H]1/C=C(\C)C[C@H](C)C[C@H](OC)[C@H]2O[C@@](O)(C(=O)C(=O)N3CCCC[C@H]3C(=O)O[C@H](/C(C)=C/[C@@H]3CC[C@@H](O)[C@H](OC)C3)[C@H](C)[C@@H](O)CC1=O)[C@H](C)C[C@@H]2OC	-12.2% (inactive)	-18.8% (inactive)		-16.1% (inactive)	inactive					7.94 µM (active)
NC[C@@H]1CC[C@@H](N)[C@@H](O[C@H]2[C@H](O)[C@@H](O[C@H]3O[C@H](CO)[C@@H](O)[C@H](N)[C@H]3O)[C@H](N)C[C@@H]2N)O1	0.351% (inactive)	3.76% (inactive)	-27.2% (inactive)	-13% (inactive)	inactive					
O=C1c2ccccc2CN2C(=O)c3ccccc3CN12	-20.4% (inactive)	-5.7% (inactive)	-23.1% (inactive)	-20% (inactive)	inactive					
C[C@@H]1O[C@@H]1P(=O)(O)O	-9.49% (inactive)	-16.5% (inactive)	-24.5% (inactive)	-7.45% (inactive)	inactive					
OC1OC[C@@H](O)[C@H](O)[C@@H]1O (stereo not given in full)	-0.633% (inactive)	10.5% (inactive)	-6.9% (inactive)	14.5% (inactive)	inactive					
